Several values for one entry are separate records, joined by “and”; a condition that tells them apart may be missing. Identical values can stand only once. Some structures have more than one record in an assay (separate samples or runs), and their calls can disagree. Activity calls are given as the source filed them. Rule for the calls: active = hit-call score of the fitted dose curve at least 0.9, where 1 is the maximum; inactive = score below 0.9.
read-out: Interleukin-1 alpha (IL1a), IL1A (gene 3552); experiment: BSK_LPS_IL1a: BioMAP Diversity Plus: LPS Assay for Interleukin-1 alpha (IL1a) Biomarker Activity (AID 2283080); conditions: primary human HUVEC with PBMC; actives raise or lower the signal
Procedure: BSK_LPS is a cell-based, multiplexed-readout assay that uses umbilical vein endothelium and peripheral blood mononuclear cells, a human vascular primary cell co-culture, with measurements taken at 24 hours after chemical dosing in a 96-well plate.BSK_LPS_IL1a is an assay component measured in the BSK_LPS assay. It measures IL-a antibody related to regulation of gene expression using ELISA technology.Data from the assay component BSK_LPS_IL1a was analyzed into 1 assay endpoint. This assay endpoint, BSK_LPS_IL1a, was analyzed with bidirectional fitting relative to DMSO as the negative control and baseline of activity. Using a type of binding reporter, gain or loss-of-signal activity can be used to understand changes in the signaling as they relate to the gene IL1A. Furthermore, this assay endpoint can be referred to as a primary readout, because this assay has produced multiple assay endpoints where this one serves a signaling function. To generalize the intended target to other relatable targets, this assay endpoint is annotated to the cytokine intended target family, where the subfamily is interleukins.
The levels of cell surface (or secreted, indicated by the prefix "s") biomarker endpoints were measured by ELISA. Overt cytotoxicity to cells in confluent adherent cultures (all systems other than the BT system) was assessed by measuring total protein levels using sulforhodamine B (SRB) staining in parallel cultures at the time of biomarker measurements, indicated as SRB endpoints. For proliferation assays for adherent cell types, individual cell types are cultured at sub-confluence and relative cell numbers quantified by SRB staining at time points optimized for each system (48 h: 3C and CASM3C systems; 72 h: BT and HDF3CGF systems; 96 h: SAg system). SRB was performed by staining cells with 0.1% SRB after fixation with 10% TCA and reading wells at 560 nm.Viability and proliferation of PBMC (T cells) was quantified by Alamar Blue reduction for the SAg and BT systems. For PBMC viability (referred to as PBMC Cytotoxicity within the assay endpoint names), cells were plated (75,000/well in a 96-well plate) and then chemical samples added for 1 h before addition of activators, SEB and TSST-1 (20 ng/mL final concentration each). Cells were incubated for 90 h. Then, Alamar Blue (20 uL/well) (Invitrogen, Cat DAL1100) was added for 6 h, and the plates were read with a fluorescence microplate reader at 546/580 nm (excitation/emission). For PBMC proliferation, cells were plated and activated as above but incubated for only 16 h prior to addition of Alamar Blue. Plates were read after 6 h.

| Compound | outcome | AC50 |
| --- | --- | --- |
| CCCCOCCO | inactive | – |
| CCCCCCCCOC(=O)CCCCCCCCC(=O)OCCCCCCCC | inactive | – |
| CCCCCCCCCCCCc1ccccc1S(=O)(=O)O | inactive | – |
| CCN(CC)CCNc1ccc(CNC=O)c2sc3ccc(OC)cc3c(=O)c12 | – | 11.8 µM (active) |
| CCCCCCCC(=O)O | inactive | – |
| CC(C)CCCCCCOC(=O)CCCCC(=O)OCCCCCCC(C)C | inactive | – |
| CC1=C(/C=C/C(C)=C/C=C/C(C)=C/C(=O)O)C(C)(C)CCC1 | inactive | – |
| CCCCCCCCCCCCCC[N+](C)(C)C | – | 1.76 µM (active) |
| O=C(O)Cc1cc(I)c(Oc2cc(I)c(O)c(I)c2)c(I)c1 | – | 21.2 µM (active) |
| N#C[C@@H]1CC(F)(F)CN1C(=O)CNC1CC2CCC(C1)N2c1ncccn1 (stereo not given in full) | inactive | – |
| OCCC(F)(F)C(F)(F)C(F)(F)C(F)(F)C(F)(F)C(F)(F)F | inactive | – |
| C[C@@H]1C[C@H]2[C@@H]3CCC4=CC(=O)C=C[C@]4(C)[C@@]3(F)[C@@H](O)C[C@]2(C)[C@@]1(O)C(=O)COP(=O)(O)O | inactive | – |
| NCC(F)(F)C(F)(F)C(F)(F)C(F)(F)C(F)(F)C(F)(F)C(F)(F)F | inactive | – |
| CC(C)(C)c1cc(C(C)(C)C)c(O)c(C(C)(C)C)c1 | inactive | – |
| CCCCC(CC)COC(=O)CCCCC(=O)OCC(CC)CCCC (stereo not given) | inactive | – |
| c1ccc2c(c1)ccc1ccccc12 | inactive | – |
| OCCC(F)(F)C(F)(F)C(F)(F)C(F)(F)C(F)(F)C(F)(F)C(F)(F)C(F)(F)F | inactive | 18.7 µM (active) and 23.8 µM (active) |
| CC(C)(C)c1cccc(C(C)(C)C)c1O | inactive | – |
| Cc1cc(CCN2CCN(c3nsc4ccccc34)CC2)cc2c1NC(=O)CC2(C)C | – | 10.3 µM (active) |
| Cc1oc(-c2ccccc2)nc1CCOc1ccc(C[C@H](Nc2ccccc2C(=O)c2ccccc2)C(=O)O)cc1 | – | 20 µM (active) |

| Compound | outcome | AC50 |
| --- | --- | --- |
| COCC(C)OCC(C)O (stereo not given) | inactive | – |
| O=c1c(-c2ccc(O)cc2)coc2cc(O)ccc12 | inactive | – |
| O=[N+]([O-])c1ccc(O)cc1 | inactive | – |
| CCCCC(CC)COC(=O)CCCCC(=O)OCc1ccccc1 (stereo not given) | inactive | – |
| CCCCCCCCCCCCN1CCCC1=O | – | 33 µM (active) |
| O=C(O)c1ccccc1C(c1ccc(O)cc1)c1ccc(O)cc1 | inactive | – |
| CCCCCCC(=O)O | inactive | – |
| CCc1ccc(CCOc2ccc(CC3SC(=O)NC3=O)cc2)nc1 (stereo not given) | inactive | – |
| CCC(=C(c1ccc(O)cc1)c1ccc(OCCN(C)C)cc1)c1ccccc1 | – | 8.66 µM (active) |
| COc1ccc([N+](=O)[O-])cc1N | inactive | – |
| Nc1cccc2c(N)cccc12 | inactive | – |
| c1ccc2c(c1)Cc1ccccc1-2 | inactive | – |
| Oc1cccc(O)c1 | inactive | – |
| CC(=O)CC(C)(C)O | inactive | – |
| ClC1=C(Cl)C(Cl)(Cl)C(Cl)=C1Cl | – | 10.1 µM (active) |
| CCCOc1sc(C(=O)N2CCC(c3cc(CN)ccc3F)CC2)c(C)c1Br | – | 8.61 µM (active) |
| CN1CCC[C@H]1c1cccnc1 | inactive | – |
| CCCOC(=O)c1ccc(O)cc1 | inactive | – |
| c1ccc2cc3c(ccc4ccccc43)cc2c1 | inactive | – |

Source: PubChem BioAssay (EPA / NIEHS)
